Experimental data as given in the supplement of paper PMC11732987, “Enantioselective OTUD7B fragment discovery through chemoproteomics screening and high-throughput optimisation” (Communications Chemistry, 2025).
Unmarked numbers belong to inactive results.

What was measured:
Assay in all cases: log2 ratio of Biotin-Ahx-Ub-VS probe labelling (fragment/DMSO); higher = less target engagement (more negative = stronger competition), active = hit call of the paper (q ≤ 0.05, log2 ratio ≤ -1)
Details in all cases: compound concentration: 200 uM; treatment time: 3 h
[1] = compound: CC(C)CN(C1CC1)C(=O)CCl
Procedure, shortened: (§1)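 HEK293T lysate, 495 µg per sample in Tris/CHAPS/IGEPAL buffer with protease inhibitors, was treated in triplicate with fragment at 200 µM or vehicle for 3 h and then with Biotin-Ahx-Ub-VS at 0.5 µM final for 1 h. Labelled DUBs were NeutrAvidin-enriched, digested with LysC and trypsin, and run by diaPASEF LC-MS/MS. Spectronaut label-free quantities were global-median-normalised, and values are average log2 fragment/vehicle ratios by unpaired t-test on proteins with ≥2 unique peptides.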

[2] = compound: CC(NC(=O)CCl)c1cccs1
Procedure, shortened: as §1

[3] = compound: CC1CCCCC1NC(=O)CCl
Procedure, shortened: as §1

[4] = compound: CC1CCCCN1C(=O)CCl
Procedure, shortened: as §1

[5] = compound: CC1CN(CC(C)O1)C(=O)CCl
Procedure, shortened: as §1

[6] = compound: CN(C1CCCCC1)C(=O)CCl
Procedure, shortened: as §1

[7] = compound: Cc1cc(NC(=O)CCl)no1
Procedure, shortened: as §1

[8] = compound: Cc1cccc(NC(=O)CCl)c1
Procedure, shortened: as §1

[9] = compound: Cc1nc(NC(=O)CCl)sc1C
Procedure, shortened: as §1

[10] = compound: Cc1nnc(NC(=O)CCl)s1
Procedure, shortened: as §1

[11] = compound: Cl.Cc1ncsc1CNC(=O)CCl
Procedure, shortened: as §1

[12] = compound: ClCC(=O)N1CCCCCCC1
Procedure, shortened: as §1

[13] = compound: ClCC(=O)NC1(CCCC1)C#N
Procedure, shortened: as §1

[14] = compound: ClCC(=O)NCC1CCC1
Procedure, shortened: as §1

[15] = compound: ClCC(=O)NCC1CCCO1
Procedure, shortened: as §1

[16] = compound: ClCC(=O)NCc1ccco1
Procedure, shortened: as §1

[17] = compound: ClCC(=O)Nc1cccc(Cl)c1
Procedure, shortened: as §1

UniProt Q86UV5, sequence (Q86UV5 whole entry): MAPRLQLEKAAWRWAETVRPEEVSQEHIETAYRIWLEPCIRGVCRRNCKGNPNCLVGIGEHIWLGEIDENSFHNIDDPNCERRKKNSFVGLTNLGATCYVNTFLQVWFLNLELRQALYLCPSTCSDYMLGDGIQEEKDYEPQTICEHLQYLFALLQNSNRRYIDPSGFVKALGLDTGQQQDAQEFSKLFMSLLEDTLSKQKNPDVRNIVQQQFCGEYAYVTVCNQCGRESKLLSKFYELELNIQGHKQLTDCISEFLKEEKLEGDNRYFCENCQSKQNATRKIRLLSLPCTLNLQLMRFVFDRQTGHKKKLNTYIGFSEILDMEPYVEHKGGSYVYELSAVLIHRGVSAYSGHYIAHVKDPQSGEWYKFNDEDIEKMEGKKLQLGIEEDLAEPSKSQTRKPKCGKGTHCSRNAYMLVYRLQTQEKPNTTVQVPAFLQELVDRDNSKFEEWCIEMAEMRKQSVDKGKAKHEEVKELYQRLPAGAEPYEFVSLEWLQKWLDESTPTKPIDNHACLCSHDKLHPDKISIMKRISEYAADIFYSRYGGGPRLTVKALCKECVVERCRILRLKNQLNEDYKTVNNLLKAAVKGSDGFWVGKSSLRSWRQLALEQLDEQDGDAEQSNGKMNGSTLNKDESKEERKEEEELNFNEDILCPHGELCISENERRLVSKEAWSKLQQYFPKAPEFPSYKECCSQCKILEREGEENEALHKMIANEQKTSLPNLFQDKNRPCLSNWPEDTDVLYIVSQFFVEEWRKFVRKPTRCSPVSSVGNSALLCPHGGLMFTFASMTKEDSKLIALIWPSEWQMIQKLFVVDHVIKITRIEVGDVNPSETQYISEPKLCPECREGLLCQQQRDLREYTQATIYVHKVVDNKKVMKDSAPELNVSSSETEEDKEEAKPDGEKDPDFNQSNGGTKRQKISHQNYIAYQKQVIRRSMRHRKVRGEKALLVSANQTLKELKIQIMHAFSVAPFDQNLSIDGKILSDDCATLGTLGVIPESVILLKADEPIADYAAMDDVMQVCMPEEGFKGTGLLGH
UniProt Q70EL1, sequence (Q70EL1 whole entry): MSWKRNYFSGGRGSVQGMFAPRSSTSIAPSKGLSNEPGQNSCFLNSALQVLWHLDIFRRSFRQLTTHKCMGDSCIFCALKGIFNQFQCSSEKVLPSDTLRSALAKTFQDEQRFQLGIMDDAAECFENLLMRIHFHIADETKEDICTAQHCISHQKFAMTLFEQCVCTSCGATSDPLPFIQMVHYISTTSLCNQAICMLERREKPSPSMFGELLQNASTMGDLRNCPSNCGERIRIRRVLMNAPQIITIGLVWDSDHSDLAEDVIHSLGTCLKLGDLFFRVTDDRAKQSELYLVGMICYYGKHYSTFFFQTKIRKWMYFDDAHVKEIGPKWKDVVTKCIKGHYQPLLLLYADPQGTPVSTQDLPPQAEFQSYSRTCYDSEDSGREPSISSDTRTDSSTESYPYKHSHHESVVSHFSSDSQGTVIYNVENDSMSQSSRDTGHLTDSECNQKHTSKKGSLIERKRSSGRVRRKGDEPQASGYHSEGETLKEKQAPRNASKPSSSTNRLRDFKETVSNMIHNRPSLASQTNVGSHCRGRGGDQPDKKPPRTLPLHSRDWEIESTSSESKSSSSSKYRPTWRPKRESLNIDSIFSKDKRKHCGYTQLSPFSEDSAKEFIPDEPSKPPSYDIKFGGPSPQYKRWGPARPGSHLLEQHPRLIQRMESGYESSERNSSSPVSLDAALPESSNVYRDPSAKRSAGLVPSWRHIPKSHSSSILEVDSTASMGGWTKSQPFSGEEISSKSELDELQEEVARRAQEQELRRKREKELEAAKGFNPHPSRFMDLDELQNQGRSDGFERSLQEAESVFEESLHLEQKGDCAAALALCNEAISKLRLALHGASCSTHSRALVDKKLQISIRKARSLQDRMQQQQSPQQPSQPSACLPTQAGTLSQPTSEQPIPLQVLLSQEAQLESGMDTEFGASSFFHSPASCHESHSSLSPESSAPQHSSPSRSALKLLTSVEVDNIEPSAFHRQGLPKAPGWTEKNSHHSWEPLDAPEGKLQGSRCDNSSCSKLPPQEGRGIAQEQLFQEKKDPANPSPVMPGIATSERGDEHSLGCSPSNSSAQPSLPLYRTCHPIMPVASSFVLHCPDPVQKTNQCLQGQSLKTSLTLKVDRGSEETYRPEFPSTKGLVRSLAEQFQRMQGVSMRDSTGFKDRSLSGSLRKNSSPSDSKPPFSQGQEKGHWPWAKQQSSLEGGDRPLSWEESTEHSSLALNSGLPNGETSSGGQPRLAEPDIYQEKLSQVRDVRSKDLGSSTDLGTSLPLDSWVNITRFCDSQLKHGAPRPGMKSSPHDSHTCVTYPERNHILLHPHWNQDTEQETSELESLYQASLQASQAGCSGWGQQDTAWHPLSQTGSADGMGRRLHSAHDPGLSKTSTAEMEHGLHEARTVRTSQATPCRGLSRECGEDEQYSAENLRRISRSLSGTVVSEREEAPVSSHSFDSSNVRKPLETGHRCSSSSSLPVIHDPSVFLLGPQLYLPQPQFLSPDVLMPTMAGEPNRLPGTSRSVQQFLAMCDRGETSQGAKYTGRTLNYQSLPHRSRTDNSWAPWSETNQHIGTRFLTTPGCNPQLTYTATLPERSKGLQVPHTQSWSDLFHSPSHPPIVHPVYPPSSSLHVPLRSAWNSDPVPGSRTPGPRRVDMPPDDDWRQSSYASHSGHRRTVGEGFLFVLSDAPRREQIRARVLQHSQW
UniProt Q9P275, sequence (Q9P275 whole entry): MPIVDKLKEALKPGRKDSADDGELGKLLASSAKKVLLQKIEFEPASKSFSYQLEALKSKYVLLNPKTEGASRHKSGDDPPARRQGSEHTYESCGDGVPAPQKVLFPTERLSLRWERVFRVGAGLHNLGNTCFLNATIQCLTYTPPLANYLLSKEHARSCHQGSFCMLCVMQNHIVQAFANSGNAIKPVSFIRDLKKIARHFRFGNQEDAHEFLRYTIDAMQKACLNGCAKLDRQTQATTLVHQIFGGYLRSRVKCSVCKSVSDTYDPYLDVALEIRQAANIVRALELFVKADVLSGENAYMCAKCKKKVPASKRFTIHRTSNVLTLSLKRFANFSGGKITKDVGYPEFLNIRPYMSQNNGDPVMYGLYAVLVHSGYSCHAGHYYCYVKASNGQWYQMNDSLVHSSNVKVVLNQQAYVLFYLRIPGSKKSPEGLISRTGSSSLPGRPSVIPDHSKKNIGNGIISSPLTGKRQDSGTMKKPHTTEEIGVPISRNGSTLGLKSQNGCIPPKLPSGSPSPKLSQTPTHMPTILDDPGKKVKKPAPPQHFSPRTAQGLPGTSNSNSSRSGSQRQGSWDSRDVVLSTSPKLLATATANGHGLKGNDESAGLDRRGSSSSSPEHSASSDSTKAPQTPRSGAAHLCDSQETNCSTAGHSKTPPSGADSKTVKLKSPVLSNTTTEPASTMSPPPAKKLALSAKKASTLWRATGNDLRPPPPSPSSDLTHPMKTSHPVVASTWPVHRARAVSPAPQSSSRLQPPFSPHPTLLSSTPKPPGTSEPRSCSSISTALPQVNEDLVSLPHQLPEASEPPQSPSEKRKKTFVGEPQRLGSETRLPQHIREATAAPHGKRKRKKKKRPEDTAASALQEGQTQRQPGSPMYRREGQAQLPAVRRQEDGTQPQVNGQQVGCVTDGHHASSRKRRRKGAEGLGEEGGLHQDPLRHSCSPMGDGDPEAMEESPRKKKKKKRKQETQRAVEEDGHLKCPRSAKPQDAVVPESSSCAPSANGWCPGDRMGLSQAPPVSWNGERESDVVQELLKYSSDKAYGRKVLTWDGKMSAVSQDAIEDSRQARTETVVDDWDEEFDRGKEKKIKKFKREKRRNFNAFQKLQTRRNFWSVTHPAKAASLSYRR
UniProt Q5T2D3, sequence (Q5T2D3 whole entry): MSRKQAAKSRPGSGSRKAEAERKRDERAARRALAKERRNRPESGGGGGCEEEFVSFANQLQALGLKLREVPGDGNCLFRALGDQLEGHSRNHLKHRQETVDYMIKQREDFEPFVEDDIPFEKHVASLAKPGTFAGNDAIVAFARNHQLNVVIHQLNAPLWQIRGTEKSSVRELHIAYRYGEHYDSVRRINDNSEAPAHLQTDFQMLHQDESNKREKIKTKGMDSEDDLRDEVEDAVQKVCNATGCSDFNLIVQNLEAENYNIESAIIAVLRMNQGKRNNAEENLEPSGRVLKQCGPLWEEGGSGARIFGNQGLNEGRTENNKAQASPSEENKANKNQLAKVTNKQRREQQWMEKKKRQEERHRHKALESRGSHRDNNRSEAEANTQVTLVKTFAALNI
UniProt P54578, sequence (P54578 whole entry): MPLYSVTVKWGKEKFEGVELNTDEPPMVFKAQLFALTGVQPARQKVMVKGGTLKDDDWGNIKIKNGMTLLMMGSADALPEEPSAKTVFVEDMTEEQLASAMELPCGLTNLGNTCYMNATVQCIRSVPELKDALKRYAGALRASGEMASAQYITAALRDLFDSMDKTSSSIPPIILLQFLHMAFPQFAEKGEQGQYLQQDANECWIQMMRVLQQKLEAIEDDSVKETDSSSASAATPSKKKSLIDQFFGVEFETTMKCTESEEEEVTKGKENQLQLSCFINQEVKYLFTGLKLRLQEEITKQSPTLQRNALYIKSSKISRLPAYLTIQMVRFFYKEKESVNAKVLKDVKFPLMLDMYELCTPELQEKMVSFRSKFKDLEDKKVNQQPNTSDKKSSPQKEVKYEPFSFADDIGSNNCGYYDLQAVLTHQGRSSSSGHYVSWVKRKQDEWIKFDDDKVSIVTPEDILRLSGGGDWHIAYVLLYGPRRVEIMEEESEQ
UniProt Q92905, sequence (Q92905 whole entry, looked up): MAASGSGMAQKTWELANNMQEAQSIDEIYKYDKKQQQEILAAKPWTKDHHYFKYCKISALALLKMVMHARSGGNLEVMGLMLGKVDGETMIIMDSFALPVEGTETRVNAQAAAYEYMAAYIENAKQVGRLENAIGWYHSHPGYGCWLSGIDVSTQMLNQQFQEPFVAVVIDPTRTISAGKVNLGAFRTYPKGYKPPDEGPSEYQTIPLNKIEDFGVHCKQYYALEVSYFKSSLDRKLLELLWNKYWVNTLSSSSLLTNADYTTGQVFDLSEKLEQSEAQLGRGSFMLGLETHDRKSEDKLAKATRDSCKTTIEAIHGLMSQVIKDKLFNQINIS

Row | Target | log2 ratio of Biotin-Ahx-Ub-VS probe labelling [1] | log2 ratio of Biotin-Ahx-Ub-VS probe labelling [2] | log2 ratio of Biotin-Ahx-Ub-VS probe labelling [3] | log2 ratio of Biotin-Ahx-Ub-VS probe labelling [4] | log2 ratio of Biotin-Ahx-Ub-VS probe labelling [5] | log2 ratio of Biotin-Ahx-Ub-VS probe labelling [6] | log2 ratio of Biotin-Ahx-Ub-VS probe labelling [7] | log2 ratio of Biotin-Ahx-Ub-VS probe labelling [8] | log2 ratio of Biotin-Ahx-Ub-VS probe labelling [9] | log2 ratio of Biotin-Ahx-Ub-VS probe labelling [10] | log2 ratio of Biotin-Ahx-Ub-VS probe labelling [11] | log2 ratio of Biotin-Ahx-Ub-VS probe labelling [12] | log2 ratio of Biotin-Ahx-Ub-VS probe labelling [13] | log2 ratio of Biotin-Ahx-Ub-VS probe labelling [14] | log2 ratio of Biotin-Ahx-Ub-VS probe labelling [15] | log2 ratio of Biotin-Ahx-Ub-VS probe labelling [16] | log2 ratio of Biotin-Ahx-Ub-VS probe labelling [17]
1 | UniProt O00507 | 0.374 | 0.0497 | -0.0879 | -0.429 | -0.148 | 0.12 | 0.023 | 0.0709 | 0.409 | -0.563 | -0.51 | 0.333 | 0.0321 | 0.0835 | 0.383 | -0.338 | -0.568
2 | USP14 (UniProt P54578) | -0.0633 | 0.0378 | -0.306 | -0.639 | -0.518 | -0.00359 | -0.188 | -0.184 | 0.051 | -0.437 | -0.178 | -0.0389 | -0.0892 | 0.0427 | 0.00941 | -0.0561 | -0.675
3 | USP36 (UniProt Q9P275) | -0.165 | 0.124 | -0.354 | -0.058 | -0.116 | -0.0255 | -0.0892 | -0.141 | -0.166 | -0.233 | 0.171 | -0.19 | -0.191 | -0.134 | -0.189 | -0.185 | -0.132
4 | USP42 (UniProt Q9H9J4) | 0.361 | -0.342 | -0.295 | -0.305 | -0.42 | -0.0896 | 0.113 | 0.381 | 0.125 | 0.374 | 0.49 | 0.0331 | -0.72 | -0.299 | -0.0821 | -0.125 | 0.584
5 | USP25 (UniProt Q9UHP3) | -0.0734 | -0.0952 | -0.722 | -0.62 | -0.368 | 0.0415 | -0.392 | -0.444 | -0.307 | -0.446 | -0.133 | -0.102 | -0.276 | -0.149 | 0.0208 | -0.419 | -1.21 (active)
6 | COPS5 (UniProt Q92905) | -0.228 | 0.105 | -0.102 | -0.0488 | -0.0269 | 0.0396 | -0.141 | -0.303 | -0.00505 | -0.0303 | 0.0391 | 0.0347 | 0.203 | 0.0382 | 0.0301 | 0.0105 | 0.27
7 | USP48 (UniProt Q86UV5) | -0.00536 | -0.0207 | -0.24 | -0.338 | -0.249 | -0.456 | -0.25 | -0.217 | -0.179 | -0.251 | 0.0264 | -0.519 | -0.56 | -0.21 | -0.0126 | -0.405 | -0.545
8 | USP9X (UniProt Q93008) | -0.0684 | -0.269 | -0.142 | -0.264 | -0.347 | -0.336 | -0.0452 | -0.0218 | -0.239 | -0.36 | -0.111 | 0.0487 | -0.264 | -0.191 | -0.0136 | -0.446 | -0.734
9 | USP16 (UniProt Q9Y5T5) | -0.505 | -0.513 | 0.199 | -0.203 | -0.306 | -0.171 | -0.735 | -0.611 | -0.0917 | -0.476 | 0.128 | -0.675 | -0.0851 | -0.131 | -0.506 | -0.128 | -0.24
10 | UniProt Q5T2D3 | 0.0213 | -0.301 | -0.208 | -0.128 | -0.269 | -0.159 | -0.226 | -0.0544 | -0.17 | -0.141 | -0.0477 | -0.0257 | -0.314 | -0.239 | -0.00242 | -0.0389 | -0.998
11 | USP54 (UniProt Q70EL1) | 0.0698 | 0.582 | 0.646 | 0.245 | 0.658 | 0.179 | 0.204 | 0.439 | 0.226 | 0.528 | 0.34 | -0.205 | 0.194 | 0.336 | 0.0874 | 0.439 | 0.681
12 | OTUD4 (UniProt Q01804) | 0.0776 | -0.761 | -0.763 | -0.46 | -0.413 | -0.109 | 0.0839 | -0.0534 | -0.136 | 0.02 | -0.0939 | -0.131 | -2.71 (active) | -0.397 | 0.0366 | -0.354 | -0.972
